Experimental findings from PubChem BioAssay (NCATS) are described below.

Test [1] concerns the target Glutathione peroxidase 1 (Homo sapiens) (UniProt P07203). The test is described as follows: Primary qHTS Assay for Inhibitors of Recombinant Selenoprotein Glutathione Peroxidase 1 (GPX1) (AID 1845191). For activity, negative = inhibition: % is set by controls: 0 for no effect and ±100 for the full control effect. Note: nearly all actives have a fitted effect of over 65% in size. Summed up: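 Recombinant GPX1 (10 nM final) was preincubated with compound for 30 min at room temperature, then reacted with 1 mM GSH, 0.5 mM CHP, 0.5 mM NADPH and 100 nM glutathione reductase; NADPH fluorescence (340/450 nm) was read at 0 and 15 min.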
(In general: qHTS replaces the single test concentration by a dilution series.)

Test [2] concerns the target Phospholipid hydroperoxide glutathione peroxidase GPX4 (Homo sapiens) (UniProt P36969). Put plainly: Primary qHTS Assay for Inhibitors of Recombinant Selenoprotein Glutathione Peroxidase 4 (GPX4) (AID 1845192). For activity change, negative = inhibition: series mostly up to about 50 µM; % is set by controls: 0 for no effect and ±100 for the full control effect. Note: nearly all actives have a fitted effect of over 65% in size. The essentials: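 GR-coupled readout: 100 nM GR, 1 mM GSH, 0.5 mM NADPH; NADPH fluorescence (ex 340/em 450 nm) read at t=0 and after 15 min RT. GPX4 200 nM, preincubated 30 min with compound; substrate 0.5 mM CHP.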

The target of test [3] is Luciferin 4-monooxygenase (Photinus pyralis) (UniProt P08659). The test is described as follows: Primary firefly luciferase (FLuc) qHTS assay for identification of artifact compounds. (AID 1845220).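 For activity change, negative = inhibition: series mostly up to about 54 µM; plate controls were DMSO vehicle for no effect and no enzyme for full effect.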 Note: nearly all actives have a fitted effect of over 60% in size. The essentials:
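qHTS, 15 min compound preincubation with substrate (10 uM luciferin, 10 uM ATP) at RT, then 10 nM FLuc; 5 min; luminescence; % inhibition vs no-enzyme/DMSO controls, 4-parameter Hill fit.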

Test [4] in a line: Primary fluorescence-based thiol-reactive (MSTI) qHTS assay for identification of artifact compounds. (AID 1845221).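 For activity change, negative = thiol reactive: series mostly up to about 54 µM; thiol-reactive compounds lower the probe fluorescence signal.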 Note: nearly all actives have a fitted effect of over 65% in size. Note: potency is the fitted concentration of half-maximal effect. The essentials:
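qHTS titration of compound; 4 uM MSTI, PBS pH 7.4, 2% DMSO; 1 h RT, dark; fluorescence 525/598 nm; normalized to Acetyl-MSTI and MSTI; 4-parameter Hill fit.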

In test [5] the test system is Nanoluciferase (engineered Oplophorus gracilirostris luciferase). The test is described as follows: Primary Nanoluciferase (NLuc) qHTS assay for identification of artifact compounds. (AID 1845222).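 Note: series mostly up to about 54 µM; 0% = DMSO and -100% = no enzyme.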 Summed up: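 Luminescence read-out of secreted NLuc in S16 cell conditioned medium (1:55); compounds tested with 15 min RT preincubation, then Nano-Glo substrate 1:100, 5 min. % inhibition vs no-enzyme and DMSO controls, 4-parameter Hill fit.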

Test [6] in a line: Primary redox qHTS assay for identification of artifact compounds. (AID 1845223).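 Note: 0% = DMSO and 100% = reference compound.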 The essentials:
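Amplex Red (25 uM) and HRP (250 mU/mL) in HBSS, with compounds for 15 min, then 250 uM DTT for 30 min, room temperature, dark. Fluorescence 525/598 nm read; normalized to DMSO and 10 uM DA3003; Hill fit.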

Unmarked numbers belong to inactive results. Records with an inconclusive call do not appear. Activity calls are given as the source filed them. Calls come from the whole dose curve; as a rule, active = well fitted curve in the direction sought with a large enough effect; inconclusive = small, poorly fitted or top-dose-only effect, or another doubt; inactive = no such curve, though single readings can be large; an effect the other way counts as inactive or inconclusive.

Chain of Phospholipid hydroperoxide glutathione peroxidase GPX4 (Homo sapiens) (P36969 whole entry, looked up): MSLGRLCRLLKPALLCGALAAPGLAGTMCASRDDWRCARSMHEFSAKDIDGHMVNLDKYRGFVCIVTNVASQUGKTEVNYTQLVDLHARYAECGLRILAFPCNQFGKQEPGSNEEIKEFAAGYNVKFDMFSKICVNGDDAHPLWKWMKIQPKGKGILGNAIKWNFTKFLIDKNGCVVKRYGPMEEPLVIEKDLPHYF
Chain of Glutathione peroxidase 1 (Homo sapiens) (P07203 whole entry, looked up): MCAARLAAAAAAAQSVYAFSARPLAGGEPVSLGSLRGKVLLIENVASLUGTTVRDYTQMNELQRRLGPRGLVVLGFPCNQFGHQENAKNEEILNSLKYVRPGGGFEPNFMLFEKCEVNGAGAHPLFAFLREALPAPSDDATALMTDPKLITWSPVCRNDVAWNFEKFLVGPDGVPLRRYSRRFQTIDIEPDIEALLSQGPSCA

As to `C[C@@H]1O[C@@H](O[C@@H]2[C@@H](O[C@@H]3O[C@@H](C)[C@H](O[C@@H]4OC[C@H](O)[C@H](O[C@@H]5OC[C@@H](O)[C@H](O)[C@H]5O)[C@H]4O)[C@@H](O[C@@H]4OC[C@](O)(CO)[C@H]4O)[C@H]3O)[C@H](OC(=O)[C@]34CCC(C)(C)C[C@H]3C3=CCC5[C@@]6(C)C[C@H](O)[C@H](O[C@@H]7O[C@H](CO[C@@H]8OC[C@H](O)[C@H](O)[C@H]8O)[C@@H](O)[C@H](O)[C@H]7O)C(C)(C)C6CC[C@@]5(C)[C@]3(C)C[C@H]4O)OC[C@H]2O)[C@H](O)[C@H](O)[C@H]1O` (some centres undefined), the activity, negative = inhibition in test [1] is 1.11% [at 9.52 µM]; in test [5], 1.99% [at 11.6 µM]. The activity change, negative = inhibition in test [2] was -0.822% [at 9.73 µM]; in test [3] it was 1.22% [at 11.6 µM]. Further, the activity change, negative = thiol reactive in test [4] was 203% [at 11.5 µM]. For the same compound, the redox activity (% of DA3003) in test [6] was 6.31% [at 11.5 µM].

As for `O=C(CCc1ccccc1)N1CCC(O)(Cn2cnc3cc(Cl)ccc3c2=O)CC1`, the Potency result in test [1], in test [2], in test [3], in test [4] and in test [5] was “inactive” each time.

On to `CN(C)CCn1cc(S(=O)(=O)c2cccc(F)c2)c2cccnc21`, for which the Potency entry in test [1], in test [2], in test [3], in test [4], in test [5] and in test [6] was “inactive” each time.

As to `CCC(=O)O[C@H]1C(C)(C)[C@H]([C@@H](O)C(=O)OC)[C@]2(C)C(=O)[C@@]1(O)[C@H]1O[C@]13C1CC(=O)O[C@@H](c4ccoc4)[C@]1(C)CCC32` (some centres undefined), the Potency entry in test [1], in test [2], in test [3], in test [4], in test [5] and in test [6] was “inactive” in each case.

As for `CC(C)(C)NS(=O)(=O)c1cncc(-c2cc(F)c3nc(N)nn3c2)c1`, the Potency entry in test [1], in test [2], in test [3], in test [4], in test [5] and in test [6] was “inactive” throughout.

For the compound `CCOC(=O)Nc1cc(-c2ccc(C)c(NS(C)(=O)=O)c2)nn2c(C)nnc12`, the Potency entry in test [1], in test [2], in test [3], in test [4], in test [5] and in test [6] was “inactive” in each case.

Turning to `CC(=O)O[C@@H]1[C@H](O[C@@H]2O[C@@H](CO)[C@H](O)[C@H]2O)[C@@H](O[C@@H]2O[C@@H](C)[C@H](O[C@@H]3OC[C@@H](O)[C@H](O)[C@H]3O)[C@@H](O)[C@H]2O)[C@H](OC(=O)[C@]23CCC(C)(C)C[C@H]2C2=CCC4[C@@]5(C)CC[C@H](O[C@@H]6O[C@H](C(=O)O)[C@@H](O)[C@H](O)[C@H]6O[C@@H]6O[C@H](CO)[C@H](O)[C@H](O)[C@H]6O)[C@@](C)(C=O)C5CC[C@@]4(C)[C@]2(C)CC3)O[C@@H]1C` (some centres undefined), the activity, negative = inhibition was -3.42% [at 9.52 µM] in test [1] and 0% [at 11.6 µM] in test [5]. In addition, the activity change, negative = inhibition in test [2] is 2.32% [at 9.73 µM]; in test [3], 4.46% [at 11.6 µM]. Moreover, the activity change, negative = thiol reactive in test [4] was 321% [at 11.5 µM]. Besides, the redox activity (% of DA3003) in test [6] is 1.35% [at 11.5 µM].

As for `C[C@@H]1O[C@@H](OC[C@H]2O[C@@H](Oc3cc(O)cc4c3C(=O)C(O)(Cc3ccc(O)cc3)O4)[C@H](O)[C@@H](O)[C@@H]2O)[C@H](O)[C@H](O)[C@H]1O` (some centres undefined), the Potency entry in test [1], in test [2], in test [3], in test [4], in test [5] and in test [6] was “inactive” throughout.

For `C[C@H](C(=O)NC1CCCC1)N(C(=O)Cn1nnc(-c2ccc3c(c2)OCO3)n1)C1CCCCC1`, the Potency result in test [1], in test [2], in test [3], in test [4], in test [5] and in test [6] was “inactive” each time.

In the case of `O=C(O)COCCN1CCN([C@H](c2ccccc2)c2ccc(Cl)cc2)CC1`, the Potency entry in test [1], in test [2], in test [3], in test [4], in test [5] and in test [6] was “inactive” in each case.

For the compound `COc1cc(Nc2nc3ccccc3nc2NS(=O)(=O)c2ccc(NC(=O)c3ccc(OC)c(C)c3)cc2)cc(OC)c1`, the Potency entry in test [1], in test [2], in test [3], in test [5] and in test [6] was “inactive” each time. For the same compound, the Potency in test [4] was 1680 nM (active).

With `CC[C@H](NC(=O)[C@H](CS(=O)(=O)CC1CC1)N[C@@H](c1ccc(F)cc1)C(F)(F)F)C(=O)C(=O)NC1CC1`, the Potency result in test [1], in test [2], in test [3], in test [4], in test [5] and in test [6] was “inactive” throughout.

As to `CC[C@@](C)(Nc1ccnc(-c2c[nH]c3ncccc23)n1)C(=O)NCC(F)(F)F`, the Potency entry in test [1], in test [2], in test [3], in test [4], in test [5] and in test [6] was “inactive” throughout.

`O=C1CC2(CCCC2)[C@H](O)C(=O)N1CCCCN1CCN(c2ncccn2)CC1`: the Potency result in test [1], in test [2], in test [3], in test [4], in test [5] and in test [6] was “inactive” each time.

On to `CC[C@H]1OC(=O)[C@](C)(F)C(=O)[C@H](C)[C@@H](O[C@@H]2O[C@H](C)C[C@H](N(C)C)[C@H]2O)[C@](C)(OC)C[C@@H](C)C(=O)[C@@H](C)[C@H]2N(CCCCn3cc(-c4cccc(N)c4)nn3)C(=O)O[C@]12C`, for which the Potency entry in test [1], in test [2], in test [3], in test [4], in test [5] and in test [6] was “inactive” throughout.
